The nature of experiment [1]: qHTS assay for small molecule agonists of the antioxidant response element (ARE) signaling pathway (AID 743202; active = well fitted activation curve with a large enough effect in the signal ratio in the repeat runs, not every such curve was filed as active; the % refers to the signal ratio; also: potency is read from the fitted curve at half-maximal effect). The method in brief: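 Beta-lactamase reporter activity, read as fluorescence intensity, reflects ARE/Nrf2 pathway induction in HepG2 cells after 16 h compound exposure at 37 C; substrate loading was 2 h at room temperature.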
Experiment [2] is described as follows: qHTS assay for small molecule agonists of the antioxidant response element (ARE) signaling pathway - cell viability counter screen (AID 743203; calls by dose curve; also: nearly all actives have a fitted effect of over 55% in size; also: potency is read from the fitted curve at half-maximal effect). The method in brief: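 Luminescence read-out (CellTiter-Glo, 30 min at room temperature) measured cell viability in the same wells as the ARE beta-lactamase reporter. HepG2 ARE-bla cells were treated with compounds for 16 hrs at 37C/5% CO2.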

Experiment [3] is described as follows: qHTS assay for small molecule activators of the heat shock response signaling pathway - cell viability counter screen (AID 743209). Also: nearly all actives have a fitted effect of over 50% in size. The method in brief:
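HSE-bla HeLa; 1500 cells/well; overnight 37 C, 5% CO2; compound 5 h 37 C; LiveBLAzer B/G substrate 2.5 h RT; CellTiter-Glo 30 min RT; luminescence.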
(qHTS replaces the single test concentration by a dilution series.)

Experiment [4] can be described thus: qHTS assay for small molecule activators of the heat shock response signaling pathway (AID 743210; active = well fitted activation curve with a large enough effect in the signal ratio in the repeat runs, with a control signal flat, not every such curve was filed as active; the % refers to the signal ratio;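 also: HeLa cells with beta-lactamase reporter driven by heat shock elements; series mostly up to about 63 µM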). The method in brief:
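Fluorescence from a cleaved B/G FRET substrate (2.5 h, room temp) reports HSE-driven beta-lactamase in HeLa cells treated 5 h at 37 C with DMSO-dissolved compounds.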

Experiment [5] can be described thus: qHTS assay to identify small molecule agonists of the peroxisome proliferator-activated receptor delta (PPARd) signaling pathway - cell viability counter screen (AID 743211). Also: nearly all actives have a fitted effect of over 55% in size. Also: potency is read from the fitted curve at half-maximal effect. The method in brief:
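Read-out: CellTiter-Glo luminescence, 30 min RT, measured in the same wells as the beta-lactamase reporter. Cells: GeneBLAzer PPAR delta UAS-bla HEK293H, 3000 cells/well, compound exposure 17 h at 37C.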

The target in experiment [6] is Peroxisome proliferator-activated receptor delta (Homo sapiens) (UniProt Q03181). The experiment is described as follows: qHTS assay to identify small molecule agonists of the peroxisome proliferator-activated receptor delta (PPARd) signaling pathway (AID 743212; calls by dose curve). The method in brief:
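Steps: seed PPARd-bla HEK293H cells; incubate 5 h, 37 C, 5% CO2; add compounds in DMSO; incubate, 37 C; add LiveBLAzer B/G FRET substrate; hold 2 h at room temperature; measure fluorescence.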

Experiment [7] in a line: qHTS assay to identify small molecule antagonists of the peroxisome proliferator-activated receptor delta (PPARd) signaling pathway - cell viability counter screen (AID 743213). Also: nearly all actives have a fitted effect of over 50% in size. Also: potency is read from the fitted curve at half-maximal effect. The method in brief: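 In this counter screen, HEK293H cells carrying a UAS-beta-lactamase reporter are co-treated with test compounds and 300 nM L165041 (final) for 17 h at 37 C; cell viability is quantified by CellTiter-Glo luminescence.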

Experiment [8] deals with Bile acid receptor (Homo sapiens) (UniProt Q96RI1). The experiment is described as follows: qHTS assay to identify small molecule antagonists of the farnesoid-X-receptor (FXR) signaling pathway (AID 743217; active = well fitted inhibition curve with a large enough effect in the signal ratio in the repeat runs, not every such curve was filed as active; the % refers to the signal ratio). The method in brief:
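Read-out: beta-lactamase FRET fluorescence (LiveBLAzer B/G substrate, 2 h, room temperature) in GeneBLAzer FXR-UAS-bla HEK 293T cells. Compounds were co-dosed with 50 uM chenodeoxycholic acid (final) and incubated 16 h at 37 °C.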

Experiment [9] in a line: qHTS assay to identify small molecule agonists of the farnesoid-X-receptor (FXR) signaling pathway - cell viability counter screen (AID 743218). Also: nearly all actives have a fitted effect of over 45% in size. Also: potency is read from the fitted curve at half-maximal effect. The method in brief:
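Luminescence from CellTiter-Glo, read after 30 min at RT, reports viability of GeneBLAzer FXR-UAS-bla HEK 293T cells treated 16 h with compounds in the wells used for the beta-lactamase reporter.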

Experiment [10] concerns the target Bile acid receptor (Homo sapiens) (UniProt Q96RI1). Description: qHTS assay to identify small molecule agonists of the farnesoid-X-receptor (FXR) signaling pathway (AID 743220; active = well fitted activation curve with a large enough effect in the signal ratio in the repeat runs, not every such curve was filed as active; the % refers to the signal ratio). The method in brief: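 FXR-UAS-bla HEK 293T cells carrying a UAS-driven beta-lactamase reporter were plated for 5 h at 37C/5% CO2, then exposed to DMSO-dissolved Tox21 10K compounds for 16 h at 37C. A LiveBLAzer B/G FRET substrate was loaded for 2 h at room temperature before fluorescence reading.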

The nature of experiment [11]: qHTS assay to identify small molecule antagonists of the farnesoid-X-receptor (FXR) signaling pathway - cell viability counter screen (AID 743221; active = well fitted cell-killing curve with a large enough effect in the repeat runs, not every such curve was filed as active; also: nearly all actives have a fitted effect of over 50% in size; also: potency is read from the fitted curve at half-maximal effect). The method in brief: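 HEK 293T FXR-bla cells, 5 h pre-incubation; compound + CDCA 50 uM final, 16 h, 37 C; beta-lactamase FRET read first, then CellTiter-Glo luminescence, 30 min RT.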
Experiment [12] addresses Vitamin D3 receptor (Homo sapiens) (UniProt P11473). The experiment is described as follows: qHTS assay to identify small molecule antagonists of the vitamin D receptor (VDR) signaling pathway (AID 743223; active = well fitted inhibition curve with a large enough effect in the signal ratio in the repeat runs, not every such curve was filed as active; the % refers to the signal ratio; also: potency is read from the fitted curve at half-maximal effect). The method in brief:
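Beta-lactamase reporter read-out: FRET substrate fluorescence after 2 h at room temperature, following 16 h exposure of VDR-bla cells to test compound plus 3 nM (final) 1alpha,25-dihydroxyvitamin D3 agonist at 37C.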

A short description of experiment [13]: qHTS assay to identify small molecule that activate the aryl hydrocarbon receptor (AhR) signaling pathway - cell viability counter screen (AID 743086).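 Also: HepG2 liver cells carrying the AhR DRE luciferase reporter; series mostly up to about 70 µM; nearly all actives have a fitted effect of over 45% in size.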 The method in brief:
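Cytotoxicity counter screen: CellTiter-Fluor signal (30 min, 37 C) in 4000 HepG2 cells/well carrying the DRE-luciferase reporter, following 24 h compound exposure at 37 C.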

Experiment [14] can be described thus: qHTS assay to identify small molecule antagonists of the peroxisome proliferator-activated receptor gamma (PPARg) signaling pathway - cell viability counter screen (AID 743194). Also: nearly all actives have a fitted effect of over 55% in size. Also: potency is read from the fitted curve at half-maximal effect. The method in brief: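 Viability was measured as CellTiter-Glo luminescence in GeneBLAzer PPARg UAS-bla HEK293H cells. These cells had been exposed 17 h at 37 C to compounds together with rosiglitazone at 50 nM final, with the beta-lactamase readout taken in the same wells.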

In experiment [15] the target is Peroxisome proliferator-activated receptor delta (Homo sapiens) (UniProt Q03181). The experiment is described as follows: qHTS assay to identify small molecule antagonists of the peroxisome proliferator-activated receptor delta (PPARd) signaling pathway (AID 743215; active = well fitted inhibition curve with a large enough effect in the signal ratio in the repeat runs, not every such curve was filed as active; the % refers to the signal ratio;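 also: cells stimulated with agonist L165041 at 300 nM final during compound exposure; series mostly up to about 62 µM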). The method in brief: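 HEK293H GeneBLAzer PPARd UAS-bla reporter cells; cpd + L165041 300 nM final, 17 h 37 C; LiveBLAzer B/G FRET substrate 2 h RT; fluorescence intensity read-out. Antagonist mode.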
Peroxisome proliferator-activated receptor delta (Homo sapiens), sequence (Q03181 whole entry, looked up): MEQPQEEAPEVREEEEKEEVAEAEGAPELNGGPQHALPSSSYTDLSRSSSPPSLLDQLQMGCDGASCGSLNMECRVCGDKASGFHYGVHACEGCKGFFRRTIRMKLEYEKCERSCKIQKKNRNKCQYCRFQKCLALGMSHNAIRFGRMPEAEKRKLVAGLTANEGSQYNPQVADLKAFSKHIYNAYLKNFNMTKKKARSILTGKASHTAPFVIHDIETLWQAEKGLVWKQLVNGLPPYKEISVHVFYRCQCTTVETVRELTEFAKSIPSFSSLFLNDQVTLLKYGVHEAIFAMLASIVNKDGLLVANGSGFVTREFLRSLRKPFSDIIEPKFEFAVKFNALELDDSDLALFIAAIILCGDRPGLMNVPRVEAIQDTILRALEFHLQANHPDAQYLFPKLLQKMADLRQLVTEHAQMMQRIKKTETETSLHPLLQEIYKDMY

Experiment [16] deals with Peroxisome proliferator-activated receptor gamma (Homo sapiens) (UniProt P37231). Description: qHTS assay to identify small molecule antagonists of the peroxisome proliferator-activated receptor gamma (PPARg) signaling pathway (AID 743191; calls by dose curve; also: nearly all actives have a fitted effect of over 30% in size; also: potency is read from the fitted curve at half-maximal effect). The method in brief: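 Beta-lactamase reporter under UAS control in HEK293H PPARg-bla cells; compound treatment 17 h at 37C. Read-out: fluorescence intensity after 1 h room-temperature incubation with LiveBLAzer B/G FRET substrate.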
Peroxisome proliferator-activated receptor gamma (Homo sapiens), sequence (P37231 whole entry, looked up): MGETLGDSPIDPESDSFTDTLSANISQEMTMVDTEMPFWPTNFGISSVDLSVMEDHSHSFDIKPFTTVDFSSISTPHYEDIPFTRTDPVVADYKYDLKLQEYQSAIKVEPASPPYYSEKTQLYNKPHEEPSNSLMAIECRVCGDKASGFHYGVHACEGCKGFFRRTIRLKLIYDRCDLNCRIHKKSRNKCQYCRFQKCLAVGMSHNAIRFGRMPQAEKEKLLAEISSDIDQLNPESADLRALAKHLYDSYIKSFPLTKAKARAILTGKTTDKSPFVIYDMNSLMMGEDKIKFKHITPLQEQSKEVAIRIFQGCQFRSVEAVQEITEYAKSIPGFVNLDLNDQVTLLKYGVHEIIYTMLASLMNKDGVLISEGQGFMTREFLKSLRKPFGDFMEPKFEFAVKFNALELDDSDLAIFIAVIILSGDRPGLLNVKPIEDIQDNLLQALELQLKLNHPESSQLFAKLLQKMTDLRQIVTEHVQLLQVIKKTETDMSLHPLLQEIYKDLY

The target of experiment [17] is Vitamin D3 receptor (Homo sapiens) (UniProt P11473). Description: qHTS assay to identify small molecule agonists of the vitamin D receptor (VDR) signaling pathway (AID 743222; calls by dose curve). The method in brief:
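Beta-lactamase reporter readout (LiveBLAzer B/G FRET, 2 h RT) in VDR-bla cells after 16 h compound treatment at 37C, 5% CO2; cells pre-incubated 4 h before pin transfer of DMSO solutions.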

Experiment [18] addresses Peroxisome proliferator-activated receptor gamma (Homo sapiens) (UniProt P37231). The experiment is described as follows: qHTS assay to identify small molecule agonists of the peroxisome proliferator-activated receptor gamma (PPARg) signaling pathway (AID 743094; active = well fitted activation curve with a large enough effect in the signal ratio in the repeat runs, not every such curve was filed as active; the % refers to the signal ratio). The method in brief:
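HEK293H PPARg-bla cells, 5 h settle at 37C/5% CO2; compound (DMSO) 17 h, 37C; B/G FRET substrate 1 h RT; fluorescence intensity read-out. qHTS format.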

Inconclusive results are not listed. Activity calls are given as the source filed them. Unless noted, calls follow the shape of the dose curve; as a rule, active = well fitted curve in the direction sought with a large enough effect in the repeat runs; inconclusive = weak or mixed curves; inactive = no such curve, though single readings can be large; an effect the other way counts as inactive or inconclusive.

Bile acid receptor (Homo sapiens), sequence (Q96RI1 whole entry, looked up): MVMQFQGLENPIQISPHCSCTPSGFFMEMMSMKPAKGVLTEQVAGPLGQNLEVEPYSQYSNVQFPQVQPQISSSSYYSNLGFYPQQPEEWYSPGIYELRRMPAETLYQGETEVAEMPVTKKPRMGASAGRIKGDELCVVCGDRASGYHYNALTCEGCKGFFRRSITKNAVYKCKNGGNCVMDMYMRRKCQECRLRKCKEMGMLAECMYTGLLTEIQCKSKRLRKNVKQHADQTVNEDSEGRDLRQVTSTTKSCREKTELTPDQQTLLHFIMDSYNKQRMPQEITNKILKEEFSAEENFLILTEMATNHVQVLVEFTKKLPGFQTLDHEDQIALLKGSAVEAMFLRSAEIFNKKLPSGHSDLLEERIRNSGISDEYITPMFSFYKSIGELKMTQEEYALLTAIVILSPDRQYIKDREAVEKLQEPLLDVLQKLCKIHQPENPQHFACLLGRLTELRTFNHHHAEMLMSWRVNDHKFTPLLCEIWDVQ
Vitamin D3 receptor (Homo sapiens), sequence (P11473 whole entry, looked up): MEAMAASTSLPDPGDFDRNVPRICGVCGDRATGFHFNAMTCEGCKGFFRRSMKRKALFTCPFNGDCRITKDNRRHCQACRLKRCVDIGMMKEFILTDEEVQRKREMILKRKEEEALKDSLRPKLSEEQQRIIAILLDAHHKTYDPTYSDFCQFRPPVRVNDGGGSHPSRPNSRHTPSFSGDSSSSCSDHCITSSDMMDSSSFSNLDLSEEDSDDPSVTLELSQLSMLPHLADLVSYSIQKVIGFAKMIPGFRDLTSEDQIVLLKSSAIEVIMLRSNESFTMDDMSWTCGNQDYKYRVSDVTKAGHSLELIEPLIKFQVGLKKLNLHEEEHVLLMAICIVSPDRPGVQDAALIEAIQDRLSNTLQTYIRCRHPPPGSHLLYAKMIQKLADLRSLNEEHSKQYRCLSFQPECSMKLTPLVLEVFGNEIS

For the compound `CC(=O)c1cc2ccccc2s1`, the Potency entry in experiment [1], in experiment [2], in experiment [3], in [4], in experiment [5] and in experiment [6] was “inactive” in each case. In addition, the Potency result in experiment [7], in experiment [8], in experiment [9], in experiment [10], in experiment [11] and in [12] was “inactive” each time.
On to `CN(C(=O)CN(CCO)CC(=O)N(C)C(C)(C)Cc1ccccc1)C(C)(C)Cc1ccccc1`, for which the Potency result in experiment [13], in [14], in experiment [1], in [2], in experiment [6] and in [7] was “inactive” throughout. For the same compound, the Potency result in [15], in experiment [8], in experiment [10] and in experiment [12] was “inactive” each time.
For `CC(CC1c2ccccc2CCc2ccccc21)CN(C)C` (stereo unspecified), the Potency result in experiment [2], in [3], in experiment [15], in experiment [8], in experiment [9] and in [10] was “inactive” each time. The Potency entry in experiment [11] was “inactive”.
Turning to `CCCCN(CCCC)C(C(N)=O)c1ccc(OC)cc1` (stereo unspecified), the Potency entry in experiment [14], in experiment [1], in [2], in experiment [3], in experiment [4] and in experiment [5] was “inactive” throughout. Besides, the Potency result in experiment [6], in experiment [7], in [15], in experiment [9] and in experiment [11] was “inactive” throughout.
In the case of `Cc1c(C)c2c(c(C)c1OC(=O)CCC(=O)OCCO)CC[C@@](C)(CCC[C@H](C)CCC[C@H](C)CCCC(C)C)O2`, the Potency result in experiment [13], in experiment [2], in experiment [3], in experiment [4], in [6] and in [10] was “inactive” in each case. The Potency in [16] was 15 µM (active); in experiment [14] it was 33.5 µM (active); in [5], 33.5 µM (active).
`CN1C(=O)N(c2ccccc2Br)Cc2cnc(Nc3ccc4c(c3)OCC(CO)O4)nc21` (stereo unspecified): the Potency in experiment [14] was 49 µM (active); in experiment [5], 1.1 µM (active); in [7], 11 µM (active); in [12], 13.8 µM (active). Further, the Potency result in experiment [9] and in experiment [17] was “inactive” in each case.
With `CCOC(=O)c1ccc(O)c(O)c1`, the Potency entry in [16], in experiment [14], in [1], in [2], in [3] and in experiment [4] was “inactive” in each case. Further, the Potency entry in experiment [5], in [6], in experiment [7], in [15] and in experiment [11] was “inactive” in each case.
For `C=C/C(C)=C/C/C=C(\C)CCC=C(C)C`, the Potency result in experiment [13], in experiment [14], in experiment [6], in experiment [7], in experiment [15] and in experiment [8] was “inactive” each time. Also, the Potency result in [11] and in experiment [12] was “inactive” in each case. The Potency in experiment [1] is 54.5 µM (active).
As for `OCCN1CCN(CCCN2c3ccccc3Sc3ccc(Cl)cc32)CC1`, the Potency entry in experiment [18], in experiment [3], in [4], in experiment [6] and in [10] was “inactive” each time. Besides, the Potency was 29.8 µM (active) in experiment [2], 29.8 µM (active) in [5], 26.6 µM (active) in experiment [9] and 26.6 µM (active) in experiment [11].
For `COC(=O)[C@H]1[C@H]2C[C@@H]3c4[nH]c5cc(OC)ccc5c4CCN3C[C@H]2C[C@@H](OC(=O)/C=C/c2ccc(O)c(OC)c2)[C@@H]1OC`, the Potency in experiment [16] is 6.68 µM (active); in experiment [5], 8.41 µM (active); in experiment [7] it was 10.6 µM (active); in experiment [11], 18.8 µM (active). Moreover, the Potency entry in [2], in [3] and in experiment [10] was “inactive” each time.

The values above are taken from PubChem BioAssay (Tox21).
